Measurements taken from the supplement of paper PMC10849652.
Of roughly 7,900 targets only a part is listed; those with a hit were picked by preference. About 0.6% of all pairs of compound and target were hits.

Key:
Experiment in all cases: log2 fold change, soluble protein after heating vs DMSO (PISA); higher = thermal stabilisation; K562 cells, 10 uM, 30 min; active = over 0.2 and 3.5 SD of the protein, either way, in both replicates (recomputed)
YAE1 = YAE1 (UniProt Q9NRH1)
Method in brief: (§1)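 Thermal stability values are relative to control samples and come from duplicates. They are expressed as log2 fold changes. For measurement, K562 cells (2×10^6 cells/mL) received 10 μM compound for 30 min, and aliquots were heated for 3 min over 48°C-58°C, pooled, and extracted at 4°C in PBS with 0.5% NP-40. Soluble protein, the supernatant after 21,000xg for 90 min, was quantified by TMTpro 16plex LC-MS/MS with equalised channel sums.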

YBX1 = YBX1 (UniProt P67809)
Method in brief: as §1

YIPF4 = YIPF4 (UniProt Q9BSR8)
Method in brief: as §1

YIPF5 isoform 3 = YIPF5 isoform 3 (UniProt Q969M3)
Method in brief: as §1

YIPF6 = YIPF6 (UniProt Q96EC8)
Method in brief: as §1

YLPM1 = YLPM1 (UniProt P49750)
Method in brief: as §1

YOD1 = YOD1 (UniProt Q5VVQ6)
Method in brief: as §1

YPEL5 = YPEL5 (UniProt P62699)
Method in brief: as §1

YWHAB = YWHAB (UniProt P31946)
Method in brief: as §1

YWHAQ = YWHAQ (UniProt P27348)
Method in brief: as §1

YWHAZ [1] = target: YWHAZ (UniProt P63104)
Method in brief: as §1

YY1 = YY1 (UniProt P25490)
Method in brief: as §1

ZADH2 = ZADH2 (UniProt Q8N4Q0)
Method in brief: as §1

ZBTB17 isoform 2 = ZBTB17 isoform 2 (UniProt Q13105)
Method in brief: as §1

ZBTB21 = ZBTB21 (UniProt Q9ULJ3)
Method in brief: as §1

ZBTB43 = ZBTB43 (UniProt O43298)
Method in brief: as §1

ZC3H18 = ZC3H18 (UniProt Q86VM9)
Method in brief: as §1

YES1 = YES1 (UniProt P07947)
Method in brief: as §1

YWHAZ [2] = target: YWHAZ (UniProt E7ESK7)
Method in brief: as §1

Measured: log2 fold change

YOD1, sequence (Q5VVQ6 whole entry, looked up): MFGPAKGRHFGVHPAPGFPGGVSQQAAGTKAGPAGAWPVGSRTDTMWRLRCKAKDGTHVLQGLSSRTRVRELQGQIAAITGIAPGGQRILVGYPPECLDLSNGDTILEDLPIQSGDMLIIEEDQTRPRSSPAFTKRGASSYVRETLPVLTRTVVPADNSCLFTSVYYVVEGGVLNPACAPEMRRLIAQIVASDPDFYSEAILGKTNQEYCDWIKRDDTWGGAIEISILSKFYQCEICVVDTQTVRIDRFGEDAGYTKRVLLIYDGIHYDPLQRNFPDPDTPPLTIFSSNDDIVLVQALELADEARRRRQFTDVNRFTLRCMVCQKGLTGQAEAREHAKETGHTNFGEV
YAE1, sequence (Q9NRH1 whole entry, looked up): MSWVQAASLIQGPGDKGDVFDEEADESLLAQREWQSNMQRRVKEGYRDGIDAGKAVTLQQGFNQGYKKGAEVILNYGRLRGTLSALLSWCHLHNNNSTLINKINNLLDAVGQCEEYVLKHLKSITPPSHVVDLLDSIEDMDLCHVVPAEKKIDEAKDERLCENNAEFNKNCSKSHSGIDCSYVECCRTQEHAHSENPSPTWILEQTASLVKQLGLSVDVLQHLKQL
ZBTB21, sequence (Q9ULJ3 whole entry, looked up): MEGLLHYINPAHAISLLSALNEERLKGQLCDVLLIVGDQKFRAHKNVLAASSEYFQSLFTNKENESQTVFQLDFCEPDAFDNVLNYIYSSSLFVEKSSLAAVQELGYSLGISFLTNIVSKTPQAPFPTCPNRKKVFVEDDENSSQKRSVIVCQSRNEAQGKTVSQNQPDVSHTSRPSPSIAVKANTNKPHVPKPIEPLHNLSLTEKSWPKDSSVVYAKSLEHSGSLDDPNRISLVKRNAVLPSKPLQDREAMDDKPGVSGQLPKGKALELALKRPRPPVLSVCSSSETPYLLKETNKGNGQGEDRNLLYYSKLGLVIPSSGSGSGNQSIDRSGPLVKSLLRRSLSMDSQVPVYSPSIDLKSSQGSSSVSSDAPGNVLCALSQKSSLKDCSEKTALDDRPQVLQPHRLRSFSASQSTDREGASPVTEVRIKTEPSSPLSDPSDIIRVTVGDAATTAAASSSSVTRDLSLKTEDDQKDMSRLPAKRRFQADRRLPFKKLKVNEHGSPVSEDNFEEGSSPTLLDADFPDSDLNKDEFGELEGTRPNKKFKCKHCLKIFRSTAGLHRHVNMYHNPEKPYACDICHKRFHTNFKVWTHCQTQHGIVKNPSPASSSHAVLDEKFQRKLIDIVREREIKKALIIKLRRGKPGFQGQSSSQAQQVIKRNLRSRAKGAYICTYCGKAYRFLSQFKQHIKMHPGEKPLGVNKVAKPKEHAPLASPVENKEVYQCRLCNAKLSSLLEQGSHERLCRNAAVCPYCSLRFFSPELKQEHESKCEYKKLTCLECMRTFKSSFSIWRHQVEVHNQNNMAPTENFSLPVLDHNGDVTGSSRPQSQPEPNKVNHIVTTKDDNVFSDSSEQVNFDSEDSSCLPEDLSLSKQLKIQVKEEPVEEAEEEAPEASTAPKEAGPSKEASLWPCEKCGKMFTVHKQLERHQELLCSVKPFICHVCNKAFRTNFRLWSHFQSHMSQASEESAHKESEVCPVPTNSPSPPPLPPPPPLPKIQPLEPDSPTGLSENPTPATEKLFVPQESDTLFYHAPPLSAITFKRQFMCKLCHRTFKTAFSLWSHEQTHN
ZBTB43, sequence (O43298 whole entry, looked up): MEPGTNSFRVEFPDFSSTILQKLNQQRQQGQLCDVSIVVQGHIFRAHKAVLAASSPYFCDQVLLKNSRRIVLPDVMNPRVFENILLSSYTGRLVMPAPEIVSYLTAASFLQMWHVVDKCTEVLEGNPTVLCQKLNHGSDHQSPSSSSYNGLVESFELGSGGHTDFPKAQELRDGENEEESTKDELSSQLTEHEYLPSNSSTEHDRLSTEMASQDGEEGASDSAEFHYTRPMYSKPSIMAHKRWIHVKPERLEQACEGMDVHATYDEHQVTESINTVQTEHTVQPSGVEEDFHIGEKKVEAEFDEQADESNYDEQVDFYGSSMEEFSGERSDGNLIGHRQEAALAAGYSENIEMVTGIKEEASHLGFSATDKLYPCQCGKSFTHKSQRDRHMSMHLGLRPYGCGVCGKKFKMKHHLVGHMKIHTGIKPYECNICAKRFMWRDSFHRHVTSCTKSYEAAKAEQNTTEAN
YIPF6, sequence (Q96EC8 whole entry, looked up): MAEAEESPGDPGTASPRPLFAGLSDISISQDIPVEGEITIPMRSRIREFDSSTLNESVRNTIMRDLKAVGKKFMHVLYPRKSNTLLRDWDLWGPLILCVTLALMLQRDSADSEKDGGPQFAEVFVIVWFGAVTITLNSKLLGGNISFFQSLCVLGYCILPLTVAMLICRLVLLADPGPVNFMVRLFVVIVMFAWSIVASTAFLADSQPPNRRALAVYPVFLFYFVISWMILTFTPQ
YWHAZ (UniProt P63104), sequence (P63104 whole entry, looked up): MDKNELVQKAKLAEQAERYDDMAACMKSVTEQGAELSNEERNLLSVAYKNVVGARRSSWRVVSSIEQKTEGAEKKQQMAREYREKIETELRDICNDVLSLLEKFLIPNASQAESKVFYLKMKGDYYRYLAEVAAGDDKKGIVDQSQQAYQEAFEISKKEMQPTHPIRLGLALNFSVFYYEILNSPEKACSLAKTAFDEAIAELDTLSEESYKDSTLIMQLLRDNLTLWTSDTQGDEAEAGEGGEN
ZADH2, sequence (Q8N4Q0 whole entry, looked up): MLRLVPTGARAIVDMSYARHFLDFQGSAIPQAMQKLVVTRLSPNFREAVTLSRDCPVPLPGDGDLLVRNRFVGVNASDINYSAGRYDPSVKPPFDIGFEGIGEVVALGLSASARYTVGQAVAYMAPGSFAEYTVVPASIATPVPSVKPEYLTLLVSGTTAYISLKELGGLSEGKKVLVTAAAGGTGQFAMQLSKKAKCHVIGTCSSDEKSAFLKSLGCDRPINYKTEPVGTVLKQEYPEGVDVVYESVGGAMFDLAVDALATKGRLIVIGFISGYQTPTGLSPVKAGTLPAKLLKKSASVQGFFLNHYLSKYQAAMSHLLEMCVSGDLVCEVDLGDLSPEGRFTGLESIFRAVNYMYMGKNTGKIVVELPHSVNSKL
ZBTB17 isoform 2, sequence (Q13105 whole entry, looked up, canonical isoform): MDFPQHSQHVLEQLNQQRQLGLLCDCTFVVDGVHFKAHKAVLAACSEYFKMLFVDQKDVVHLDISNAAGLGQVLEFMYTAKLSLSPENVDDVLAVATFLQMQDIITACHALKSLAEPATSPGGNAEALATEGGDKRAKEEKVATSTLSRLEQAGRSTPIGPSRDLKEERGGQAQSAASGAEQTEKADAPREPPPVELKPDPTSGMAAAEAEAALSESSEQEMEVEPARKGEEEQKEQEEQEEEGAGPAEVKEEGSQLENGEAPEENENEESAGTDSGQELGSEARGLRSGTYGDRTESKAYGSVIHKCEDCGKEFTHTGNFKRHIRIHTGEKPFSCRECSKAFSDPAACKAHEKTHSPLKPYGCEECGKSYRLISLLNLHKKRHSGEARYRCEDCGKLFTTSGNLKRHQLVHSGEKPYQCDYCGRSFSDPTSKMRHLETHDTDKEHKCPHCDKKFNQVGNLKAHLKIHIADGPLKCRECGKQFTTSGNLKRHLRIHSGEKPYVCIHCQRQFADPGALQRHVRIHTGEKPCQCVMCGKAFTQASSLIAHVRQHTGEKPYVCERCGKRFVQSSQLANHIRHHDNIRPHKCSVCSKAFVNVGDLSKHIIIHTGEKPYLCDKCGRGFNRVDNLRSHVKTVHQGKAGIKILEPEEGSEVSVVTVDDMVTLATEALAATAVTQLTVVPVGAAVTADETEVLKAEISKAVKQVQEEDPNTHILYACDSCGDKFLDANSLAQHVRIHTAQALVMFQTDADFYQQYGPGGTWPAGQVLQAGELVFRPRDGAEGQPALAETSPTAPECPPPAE
ZC3H18, sequence (Q86VM9 whole entry, looked up): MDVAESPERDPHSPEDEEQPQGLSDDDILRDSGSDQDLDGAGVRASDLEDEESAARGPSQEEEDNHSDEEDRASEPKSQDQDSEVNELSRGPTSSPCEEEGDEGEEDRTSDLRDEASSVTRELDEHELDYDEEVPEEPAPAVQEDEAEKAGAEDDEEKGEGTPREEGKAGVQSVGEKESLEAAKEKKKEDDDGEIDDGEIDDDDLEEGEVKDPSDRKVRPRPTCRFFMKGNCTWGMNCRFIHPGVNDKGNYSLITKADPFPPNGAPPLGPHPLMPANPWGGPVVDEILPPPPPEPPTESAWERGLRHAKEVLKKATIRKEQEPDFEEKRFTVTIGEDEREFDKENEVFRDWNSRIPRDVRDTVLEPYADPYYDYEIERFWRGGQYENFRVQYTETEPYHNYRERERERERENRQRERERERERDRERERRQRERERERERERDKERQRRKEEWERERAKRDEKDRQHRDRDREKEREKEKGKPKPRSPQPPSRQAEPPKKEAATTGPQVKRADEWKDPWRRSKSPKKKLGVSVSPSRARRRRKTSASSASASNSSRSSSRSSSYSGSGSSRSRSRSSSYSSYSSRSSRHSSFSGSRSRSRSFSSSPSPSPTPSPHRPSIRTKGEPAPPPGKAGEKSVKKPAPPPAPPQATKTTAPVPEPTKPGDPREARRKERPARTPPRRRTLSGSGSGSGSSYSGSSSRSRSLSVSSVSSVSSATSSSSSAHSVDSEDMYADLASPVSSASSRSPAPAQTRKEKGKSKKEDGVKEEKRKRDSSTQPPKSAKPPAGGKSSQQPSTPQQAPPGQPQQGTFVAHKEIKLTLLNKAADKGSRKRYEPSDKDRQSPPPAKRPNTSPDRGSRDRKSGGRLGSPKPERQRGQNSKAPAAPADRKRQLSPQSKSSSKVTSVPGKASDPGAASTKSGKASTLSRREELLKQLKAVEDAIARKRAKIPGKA
YWHAQ, sequence (P27348 whole entry, looked up): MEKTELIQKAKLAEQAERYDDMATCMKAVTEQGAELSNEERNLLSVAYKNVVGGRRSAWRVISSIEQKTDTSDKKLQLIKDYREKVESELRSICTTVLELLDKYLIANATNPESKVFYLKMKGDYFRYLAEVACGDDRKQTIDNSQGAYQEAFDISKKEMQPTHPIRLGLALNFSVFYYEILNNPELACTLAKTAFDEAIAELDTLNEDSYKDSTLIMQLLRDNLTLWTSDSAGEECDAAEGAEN

CON(C)C(=O)N1N=C(c2cc(F)ccc2F)S[C@@]1(CCCN)c1ccccc1 [filanesib]
inactive: YAE1 0.133 | YBX1 0.202 | YIPF4 0.077 | YIPF5 isoform 3 0.017 | YIPF6 -0.08 | YLPM1 0.083 | YOD1 -0.067 | YPEL5 0.413 | YWHAB -0.044 | YWHAQ -0.086 | YWHAZ [1] -0.027 | YY1 -0.006 | ZADH2 0.065 | ZBTB17 isoform 2 -0.026 | ZBTB21 0.075 | ZBTB43 -0.024 | ZC3H18 0.217

CS(=O)(=O)c1ccc(-c2cnc(N)c(C(=O)Nc3ccccc3)n2)cc1
inactive: YAE1 0.011 | YBX1 -0.101 | YIPF4 0.013 | YIPF5 isoform 3 -0.093 | YIPF6 0.199 | YLPM1 -0.051 | YOD1 0.117 | YPEL5 0.152 | YWHAB 0.017 | YWHAQ -0.013 | YWHAZ [1] -0.017 | YY1 -0.061 | ZADH2 -0.063 | ZBTB17 isoform 2 -0.013 | ZBTB21 0.048 | ZBTB43 0.021 | ZC3H18 -0.056

NC(=O)Nc1cc(-c2cccc(F)c2)sc1C(=O)N[C@H]1CCCNC1
inactive: YAE1 -0.023 | YBX1 0.025 | YIPF4 0.066 | YIPF5 isoform 3 0.023 | YIPF6 -0.081 | YLPM1 -0.023 | YOD1 -0.079 | YPEL5 0.114 | YWHAB -0.027 | YWHAQ 0.065 | YWHAZ [1] 0.098 | YY1 0.037 | ZADH2 -0.074 | ZBTB17 isoform 2 -0.032 | ZBTB21 -0.083 | ZBTB43 -0.018 | ZC3H18 -0.037

CCCS(=O)(=O)Nc1ccc(F)c(C(=O)c2c[nH]c3ncc(-c4ccc(Cl)cc4)cc23)c1F [vemurafenib]
inactive: YAE1 0.019 | YBX1 -0.12 | YES1 -0.159 | YIPF4 0.03 | YIPF5 isoform 3 -0.021 | YIPF6 -0.15 | YLPM1 0.017 | YOD1 -0.001 | YPEL5 -0.068 | YWHAB 0.021 | YWHAQ 0.284 | YWHAZ [1] 0.037 | YY1 0.03 | ZADH2 0 | ZBTB21 -0.032 | ZBTB43 0.044 | ZC3H18 -0.025

CN1CCN(c2nc(C3=C(c4c[nH]c5ccccc45)C(=O)NC3=O)c3ccccc3n2)CC1 [sotrastaurin]
inactive: YAE1 0.074 | YBX1 0.016 | YIPF4 0.113 | YIPF5 isoform 3 0.034 | YLPM1 0.021 | YOD1 0.034 | YPEL5 -0.102 | YWHAB 0.031 | YWHAQ -0.043 | YWHAZ [1] -0.01 | YY1 -0.092 | ZADH2 -0.015 | ZBTB17 isoform 2 0.03 | ZBTB21 0.022 | ZBTB43 0.027 | ZC3H18 -0.11
active: YIPF6 -0.648

CN(C)CC(=O)Nc1ccc2[nH]c(=O)c3ccccc3c2c1
inactive: YAE1 -0.108 | YBX1 -0.134 | YES1 -0.075 | YIPF4 0.09 | YIPF5 isoform 3 0.014 | YIPF6 -0.012 | YLPM1 -0.037 | YOD1 0.043 | YPEL5 0.008 | YWHAB -0.033 | YWHAQ 0.16 | YWHAZ [1] 0.009 | YY1 -0.047 | ZADH2 0.02 | ZBTB21 0.018 | ZBTB43 -0.07 | ZC3H18 -0.039

O=C(CCCCCCC(=O)Nc1ccccc1)NO [vorinostat]
inactive: YAE1 0.044 | YBX1 -0.056 | YES1 0.069 | YIPF4 -0.046 | YIPF5 isoform 3 0.156 | YIPF6 -0.035 | YLPM1 0.024 | YOD1 0.033 | YPEL5 0.028 | YWHAB -0.02 | YWHAQ 0.39 | YWHAZ [1] -0.013 | YY1 0.134 | ZADH2 0.002 | ZBTB21 0.079 | ZBTB43 -0.005 | ZC3H18 0.091

CC[C@H](C)n1cc(C)c2c(C(=O)NCc3c(C)cc(C)[nH]c3=O)cc(-c3ccc(N4CCNCC4)nc3)cc21
inactive: YAE1 0.02 | YBX1 -0.063 | YES1 0.112 | YIPF4 -0.016 | YIPF5 isoform 3 -0.041 | YIPF6 -0.039 | YLPM1 0.067 | YOD1 0.081 | YPEL5 0.109 | YWHAB 0.009 | YWHAQ 0.072 | YWHAZ [1] 0.008 | YY1 0.061 | ZBTB21 0.059 | ZBTB43 -0.187 | ZC3H18 0.032
active: ZADH2 0.526

Cc1cn(-c2cc(NC(=O)c3ccc(C)c(Nc4nccc(-c5cccnc5)n4)c3)cc(C(F)(F)F)c2)cn1 [nilotinib]
inactive: YAE1 -0.023 | YBX1 0.033 | YES1 -0.033 | YIPF4 0.046 | YIPF5 isoform 3 0.021 | YIPF6 0.063 | YLPM1 -0.044 | YOD1 -0.061 | YPEL5 -0.237 | YWHAB 0.039 | YWHAQ 0.018 | YWHAZ [1] 0.04 | YY1 -0.033 | ZADH2 0.04 | ZBTB21 0.023 | ZBTB43 -0.157 | ZC3H18 0.099

CC1=C(C(=O)Nc2cc3cn[nH]c3cc2F)C(c2ccc(C(F)(F)F)cc2)CC(=O)N1 (stereo unspecified)
inactive: YAE1 -0.001 | YBX1 0.044 | YES1 -0.012 | YIPF4 -0.019 | YIPF5 isoform 3 -0.007 | YIPF6 0.055 | YLPM1 -0.01 | YOD1 0.023 | YPEL5 0.058 | YWHAB 0.001 | YWHAQ 0.107 | YWHAZ [1] 0.058 | YY1 0.059 | ZADH2 -0.014 | ZBTB21 0.033 | ZBTB43 -0.04 | ZC3H18 0.022

CCN(CC)Cc1ccc2cc(COC(=O)Nc3ccc(C(=O)NO)cc3)ccc2c1 [givinostat]
inactive: YAE1 -0.017 | YBX1 -0.056 | YES1 0.016 | YIPF4 -0.048 | YIPF5 isoform 3 -0.053 | YIPF6 -0.028 | YLPM1 0.061 | YOD1 0.024 | YPEL5 -0.009 | YWHAB -0.026 | YWHAQ -0.039 | YWHAZ [1] -0.001 | YY1 0.02 | ZADH2 -0.066 | ZBTB17 isoform 2 -0.011 | ZBTB21 -0.045 | ZBTB43 -0.006 | ZC3H18 0.106

CC(C)c1cnn2c(NCc3ccccc3)cc(NCCCCCCN)nc12
active: YY1 -0.24
inactive: YAE1 0.057 | YBX1 0.038 | YES1 0 | YIPF4 -0.032 | YIPF5 isoform 3 0.008 | YIPF6 -0.044 | YLPM1 -0.086 | YOD1 -0.153 | YPEL5 -0.083 | YWHAB 0.014 | YWHAQ -0.026 | YWHAZ [1] 0.052 | ZADH2 -0.019 | ZBTB17 isoform 2 0.054 | ZBTB21 -0.027 | ZBTB43 0.138 | ZC3H18 -0.122

Cc1ncc(-c2ccnc(Nc3ccc(S(C)(=O)=O)cc3)n2)n1C(C)C
inactive: YAE1 0.042 | YBX1 0.013 | YES1 -0.051 | YIPF4 -0.005 | YIPF5 isoform 3 -0.03 | YIPF6 -0.023 | YLPM1 -0.011 | YOD1 -0.018 | YPEL5 0.036 | YWHAB 0 | YWHAQ -0.026 | YWHAZ [1] -0.003 | YY1 -0.207 | ZADH2 0.066 | ZBTB21 0.061 | ZBTB43 0.16 | ZC3H18 -0.162

CN1CCc2c(c3ccccc3n2Cc2ccc(C(=O)NO)cc2)C1 [Tubastatin A]
inactive: YAE1 -0.018 | YBX1 0.022 | YES1 0.094 | YIPF4 -0.028 | YIPF5 isoform 3 -0.103 | YIPF6 -0.01 | YLPM1 0.039 | YOD1 0.072 | YWHAB -0.014 | YWHAQ -0.026 | YWHAZ [2] 0.102 | YWHAZ [1] -0.004 | YY1 -0.011 | ZADH2 -0.007 | ZBTB17 isoform 2 0.049 | ZBTB21 -0.132 | ZBTB43 -0.018 | ZC3H18 0.129
